Assays:
Test in all cases: log2 ratio of Biotin-Ahx-Ub-VS probe labelling (fragment/DMSO); higher = less target engagement (more negative = stronger competition), active = hit call of the paper (q ≤ 0.05, log2 ratio ≤ -1)
Conditions in all cases: compound concentration: 200 uM; treatment time: 3 h
USP42 = target: T1, USP42 (UniProt Q9H9J4)
T1 sequence (whole entry): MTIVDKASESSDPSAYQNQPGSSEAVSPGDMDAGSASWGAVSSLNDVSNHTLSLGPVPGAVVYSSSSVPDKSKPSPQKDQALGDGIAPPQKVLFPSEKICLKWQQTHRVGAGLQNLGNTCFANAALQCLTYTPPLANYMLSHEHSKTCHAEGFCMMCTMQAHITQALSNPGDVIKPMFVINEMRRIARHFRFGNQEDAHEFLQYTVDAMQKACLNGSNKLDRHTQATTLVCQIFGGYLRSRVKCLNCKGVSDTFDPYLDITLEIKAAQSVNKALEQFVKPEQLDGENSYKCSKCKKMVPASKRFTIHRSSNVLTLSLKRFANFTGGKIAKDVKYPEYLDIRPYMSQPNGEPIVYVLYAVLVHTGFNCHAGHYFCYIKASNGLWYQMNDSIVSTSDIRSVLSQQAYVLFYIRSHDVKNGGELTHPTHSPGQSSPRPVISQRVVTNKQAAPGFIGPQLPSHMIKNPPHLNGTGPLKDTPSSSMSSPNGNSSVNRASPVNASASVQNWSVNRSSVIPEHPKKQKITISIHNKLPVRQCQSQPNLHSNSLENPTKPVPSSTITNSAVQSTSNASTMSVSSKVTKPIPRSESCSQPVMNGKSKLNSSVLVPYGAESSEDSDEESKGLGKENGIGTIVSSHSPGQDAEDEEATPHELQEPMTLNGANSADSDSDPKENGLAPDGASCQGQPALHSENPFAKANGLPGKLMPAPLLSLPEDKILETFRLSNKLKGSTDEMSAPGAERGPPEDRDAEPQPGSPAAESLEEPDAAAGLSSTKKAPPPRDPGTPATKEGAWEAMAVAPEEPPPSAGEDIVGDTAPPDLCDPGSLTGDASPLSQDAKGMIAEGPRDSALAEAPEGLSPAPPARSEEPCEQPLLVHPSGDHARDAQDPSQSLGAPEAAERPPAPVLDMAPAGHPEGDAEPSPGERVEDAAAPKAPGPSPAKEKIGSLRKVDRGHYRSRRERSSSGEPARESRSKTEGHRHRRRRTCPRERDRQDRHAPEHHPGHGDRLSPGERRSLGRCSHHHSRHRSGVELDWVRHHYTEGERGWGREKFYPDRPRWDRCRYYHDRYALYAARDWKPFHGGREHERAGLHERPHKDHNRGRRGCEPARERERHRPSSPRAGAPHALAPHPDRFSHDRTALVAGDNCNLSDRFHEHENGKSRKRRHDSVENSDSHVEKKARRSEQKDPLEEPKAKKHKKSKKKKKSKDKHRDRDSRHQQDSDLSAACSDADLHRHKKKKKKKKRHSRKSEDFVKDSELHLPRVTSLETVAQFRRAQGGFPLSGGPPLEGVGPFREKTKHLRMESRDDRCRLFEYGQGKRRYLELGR
In short: (§1)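 The table lists average log2 ratios of fragment over vehicle, from an unpaired t-test on global-median-normalised Spectronaut label-free quantities. Proteins with ≥2 unique peptides were used. Samples were HEK293T lysate (495 µg) treated in triplicate with fragment at 200 µM or vehicle for 3 h, then with Biotin-Ahx-Ub-VS (0.5 µM final) for 1 h, with labelled DUBs NeutrAvidin-enriched and run by diaPASEF LC-MS/MS.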

USP46 = USP46 (UniProt P62068)
In short: as §1

USP47 = target: T2, USP47 (UniProt Q96K76)
T2 sequence (whole entry): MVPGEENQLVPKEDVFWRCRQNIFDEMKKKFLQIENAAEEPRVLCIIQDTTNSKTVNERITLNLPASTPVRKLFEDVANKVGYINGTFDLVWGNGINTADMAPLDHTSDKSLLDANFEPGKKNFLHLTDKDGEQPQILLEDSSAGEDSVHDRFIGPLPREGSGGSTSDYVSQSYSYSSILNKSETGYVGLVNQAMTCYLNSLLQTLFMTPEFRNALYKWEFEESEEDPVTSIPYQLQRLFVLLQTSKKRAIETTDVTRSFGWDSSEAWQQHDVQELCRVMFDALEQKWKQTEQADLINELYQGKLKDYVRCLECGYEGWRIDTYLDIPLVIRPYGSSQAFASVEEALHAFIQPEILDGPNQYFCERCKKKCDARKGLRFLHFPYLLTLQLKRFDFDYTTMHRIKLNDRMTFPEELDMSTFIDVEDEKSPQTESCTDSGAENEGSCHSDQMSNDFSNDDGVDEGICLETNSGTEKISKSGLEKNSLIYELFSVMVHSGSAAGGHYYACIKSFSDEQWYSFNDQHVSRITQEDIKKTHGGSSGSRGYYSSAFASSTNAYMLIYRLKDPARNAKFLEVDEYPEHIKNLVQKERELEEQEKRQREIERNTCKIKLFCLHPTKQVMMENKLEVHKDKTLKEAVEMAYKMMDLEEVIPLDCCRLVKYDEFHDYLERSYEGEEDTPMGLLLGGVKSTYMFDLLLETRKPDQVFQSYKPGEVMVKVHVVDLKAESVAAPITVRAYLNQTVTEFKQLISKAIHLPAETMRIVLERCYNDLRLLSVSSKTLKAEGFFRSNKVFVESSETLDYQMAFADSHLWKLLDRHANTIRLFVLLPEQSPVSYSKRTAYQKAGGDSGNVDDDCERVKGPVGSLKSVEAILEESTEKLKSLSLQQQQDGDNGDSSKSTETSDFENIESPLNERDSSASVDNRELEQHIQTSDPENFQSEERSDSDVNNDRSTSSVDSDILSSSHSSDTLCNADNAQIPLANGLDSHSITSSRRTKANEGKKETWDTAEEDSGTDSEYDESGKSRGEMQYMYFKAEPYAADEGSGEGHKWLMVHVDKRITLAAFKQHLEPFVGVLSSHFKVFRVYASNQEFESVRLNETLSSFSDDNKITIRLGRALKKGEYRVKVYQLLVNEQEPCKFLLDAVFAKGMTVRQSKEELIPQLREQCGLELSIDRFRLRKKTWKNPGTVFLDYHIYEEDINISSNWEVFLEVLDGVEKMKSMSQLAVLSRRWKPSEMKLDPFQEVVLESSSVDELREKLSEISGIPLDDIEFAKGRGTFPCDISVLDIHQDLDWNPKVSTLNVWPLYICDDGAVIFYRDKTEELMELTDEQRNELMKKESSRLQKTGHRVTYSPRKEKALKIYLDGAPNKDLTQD
In short: as §1

USP48 = target: T3, USP48 (UniProt Q86UV5)
T3 sequence (whole entry): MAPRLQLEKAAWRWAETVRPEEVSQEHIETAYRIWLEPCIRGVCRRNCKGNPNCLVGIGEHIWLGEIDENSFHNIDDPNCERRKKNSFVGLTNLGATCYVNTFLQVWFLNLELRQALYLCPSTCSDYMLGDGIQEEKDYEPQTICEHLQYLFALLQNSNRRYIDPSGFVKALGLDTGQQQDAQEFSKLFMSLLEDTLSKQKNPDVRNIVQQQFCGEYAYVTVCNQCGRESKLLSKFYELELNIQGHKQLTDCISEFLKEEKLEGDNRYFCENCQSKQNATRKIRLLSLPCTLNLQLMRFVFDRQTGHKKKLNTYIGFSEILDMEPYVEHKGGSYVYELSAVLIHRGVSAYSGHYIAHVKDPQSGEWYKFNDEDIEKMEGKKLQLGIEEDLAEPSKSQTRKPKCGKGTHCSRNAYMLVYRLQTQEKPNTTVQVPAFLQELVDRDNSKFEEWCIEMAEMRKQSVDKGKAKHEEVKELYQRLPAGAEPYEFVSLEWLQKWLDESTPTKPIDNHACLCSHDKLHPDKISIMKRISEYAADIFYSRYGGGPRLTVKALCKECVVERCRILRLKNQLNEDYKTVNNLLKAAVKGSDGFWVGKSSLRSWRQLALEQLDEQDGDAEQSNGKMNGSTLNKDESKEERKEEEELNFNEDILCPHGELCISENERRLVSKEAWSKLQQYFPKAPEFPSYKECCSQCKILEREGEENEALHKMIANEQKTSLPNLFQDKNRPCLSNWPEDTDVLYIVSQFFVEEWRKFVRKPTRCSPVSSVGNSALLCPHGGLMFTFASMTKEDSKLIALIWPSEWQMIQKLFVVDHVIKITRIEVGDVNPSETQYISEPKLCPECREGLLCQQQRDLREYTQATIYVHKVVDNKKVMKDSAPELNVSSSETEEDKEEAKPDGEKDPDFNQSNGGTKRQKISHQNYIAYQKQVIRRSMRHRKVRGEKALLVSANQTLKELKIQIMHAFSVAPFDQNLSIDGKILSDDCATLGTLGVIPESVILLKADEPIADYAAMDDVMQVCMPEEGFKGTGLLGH
In short: as §1

USP5 = target: T4, USP5 (UniProt P45974)
T4 sequence (whole entry): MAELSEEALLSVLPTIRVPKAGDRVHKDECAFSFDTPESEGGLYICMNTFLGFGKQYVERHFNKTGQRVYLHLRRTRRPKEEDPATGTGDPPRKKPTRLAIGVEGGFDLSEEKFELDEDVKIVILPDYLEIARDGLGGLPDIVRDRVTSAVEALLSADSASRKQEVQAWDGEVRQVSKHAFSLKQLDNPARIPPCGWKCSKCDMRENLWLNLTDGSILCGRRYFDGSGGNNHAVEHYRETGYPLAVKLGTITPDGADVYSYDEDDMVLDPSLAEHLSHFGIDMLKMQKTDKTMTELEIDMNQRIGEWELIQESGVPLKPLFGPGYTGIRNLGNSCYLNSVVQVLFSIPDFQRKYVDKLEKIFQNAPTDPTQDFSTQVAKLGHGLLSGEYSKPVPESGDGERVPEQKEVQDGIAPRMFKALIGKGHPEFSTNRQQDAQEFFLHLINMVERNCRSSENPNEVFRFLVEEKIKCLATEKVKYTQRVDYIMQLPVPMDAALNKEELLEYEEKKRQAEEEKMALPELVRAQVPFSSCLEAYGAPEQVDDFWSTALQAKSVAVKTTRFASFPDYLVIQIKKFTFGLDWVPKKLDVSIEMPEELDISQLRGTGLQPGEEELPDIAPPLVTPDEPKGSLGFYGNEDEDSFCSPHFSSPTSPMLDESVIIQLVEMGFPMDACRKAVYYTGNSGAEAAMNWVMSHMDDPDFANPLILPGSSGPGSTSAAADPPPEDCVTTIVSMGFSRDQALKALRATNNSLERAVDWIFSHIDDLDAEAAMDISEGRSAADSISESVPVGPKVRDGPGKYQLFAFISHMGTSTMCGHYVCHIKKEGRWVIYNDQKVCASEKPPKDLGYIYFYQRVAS
In short: as §1

USP54 = USP54 (UniProt Q70EL1)
In short: as §1

USP7 = USP7 (UniProt Q93009)
In short: as §1

USP8 = target: T5, USP8 (UniProt P40818)
T5 sequence (whole entry): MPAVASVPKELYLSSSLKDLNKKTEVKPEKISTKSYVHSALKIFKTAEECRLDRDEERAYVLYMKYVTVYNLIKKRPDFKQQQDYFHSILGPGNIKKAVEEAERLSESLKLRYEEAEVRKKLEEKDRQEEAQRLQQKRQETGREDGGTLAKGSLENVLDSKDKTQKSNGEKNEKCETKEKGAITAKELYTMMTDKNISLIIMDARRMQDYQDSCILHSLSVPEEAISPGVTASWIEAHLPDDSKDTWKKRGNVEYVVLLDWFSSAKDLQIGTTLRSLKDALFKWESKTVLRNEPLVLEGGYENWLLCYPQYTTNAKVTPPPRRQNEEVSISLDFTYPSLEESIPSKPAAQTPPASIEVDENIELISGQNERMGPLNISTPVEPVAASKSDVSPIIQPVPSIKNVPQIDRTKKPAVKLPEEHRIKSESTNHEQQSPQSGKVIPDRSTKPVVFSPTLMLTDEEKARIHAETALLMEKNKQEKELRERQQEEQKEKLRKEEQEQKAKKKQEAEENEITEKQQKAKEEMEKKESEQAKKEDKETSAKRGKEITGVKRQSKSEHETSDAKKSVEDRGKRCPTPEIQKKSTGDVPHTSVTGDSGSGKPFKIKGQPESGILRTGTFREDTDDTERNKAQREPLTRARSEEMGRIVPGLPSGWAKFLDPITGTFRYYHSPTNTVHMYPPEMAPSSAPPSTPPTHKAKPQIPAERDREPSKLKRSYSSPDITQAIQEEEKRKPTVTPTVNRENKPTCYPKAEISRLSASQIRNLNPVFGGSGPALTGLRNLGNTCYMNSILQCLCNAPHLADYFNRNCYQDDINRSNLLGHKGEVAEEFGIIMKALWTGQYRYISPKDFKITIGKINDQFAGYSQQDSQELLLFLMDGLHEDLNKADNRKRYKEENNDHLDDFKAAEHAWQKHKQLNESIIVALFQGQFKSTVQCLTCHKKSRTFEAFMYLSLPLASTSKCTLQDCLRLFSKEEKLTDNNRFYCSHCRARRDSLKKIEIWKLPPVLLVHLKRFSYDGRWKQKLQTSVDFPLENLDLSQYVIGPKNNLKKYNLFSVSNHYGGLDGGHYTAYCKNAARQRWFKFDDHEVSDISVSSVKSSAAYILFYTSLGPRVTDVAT
In short: as §1

USP9X = USP9X (UniProt Q93008)
In short: as §1

UniProt O00487 = target: UniProt O00487
In short: as §1

Measured: log2 ratio of Biotin-Ahx-Ub-VS probe labelling

Chain of USP7 (Q93009 whole entry, looked up): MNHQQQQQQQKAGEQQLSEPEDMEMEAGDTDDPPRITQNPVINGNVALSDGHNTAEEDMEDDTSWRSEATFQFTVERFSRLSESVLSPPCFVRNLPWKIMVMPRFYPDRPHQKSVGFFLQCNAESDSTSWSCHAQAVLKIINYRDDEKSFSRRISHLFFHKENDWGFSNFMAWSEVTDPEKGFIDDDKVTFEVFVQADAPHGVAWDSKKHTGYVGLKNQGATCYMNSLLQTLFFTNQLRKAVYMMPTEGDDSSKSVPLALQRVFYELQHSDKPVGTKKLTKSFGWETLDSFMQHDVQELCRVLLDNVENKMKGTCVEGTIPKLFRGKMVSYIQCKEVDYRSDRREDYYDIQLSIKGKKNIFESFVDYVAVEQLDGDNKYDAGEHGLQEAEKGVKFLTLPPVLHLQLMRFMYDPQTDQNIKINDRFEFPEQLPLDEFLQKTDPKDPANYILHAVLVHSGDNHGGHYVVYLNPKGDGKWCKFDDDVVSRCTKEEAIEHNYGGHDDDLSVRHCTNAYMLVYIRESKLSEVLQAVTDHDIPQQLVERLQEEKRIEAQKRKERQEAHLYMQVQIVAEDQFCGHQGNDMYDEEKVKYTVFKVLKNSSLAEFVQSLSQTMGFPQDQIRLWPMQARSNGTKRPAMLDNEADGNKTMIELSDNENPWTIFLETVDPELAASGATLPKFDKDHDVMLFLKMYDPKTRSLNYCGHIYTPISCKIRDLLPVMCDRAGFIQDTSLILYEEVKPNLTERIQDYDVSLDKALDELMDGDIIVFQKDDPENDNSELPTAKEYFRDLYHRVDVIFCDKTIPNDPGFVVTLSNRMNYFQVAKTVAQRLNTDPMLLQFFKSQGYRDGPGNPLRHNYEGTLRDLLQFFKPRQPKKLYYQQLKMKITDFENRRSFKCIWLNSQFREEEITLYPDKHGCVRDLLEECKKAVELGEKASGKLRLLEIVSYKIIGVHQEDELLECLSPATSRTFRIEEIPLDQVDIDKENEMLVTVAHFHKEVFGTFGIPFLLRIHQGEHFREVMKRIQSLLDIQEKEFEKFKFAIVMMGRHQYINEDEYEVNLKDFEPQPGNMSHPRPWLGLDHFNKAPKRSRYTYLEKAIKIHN
Chain of USP46 (P62068 whole entry): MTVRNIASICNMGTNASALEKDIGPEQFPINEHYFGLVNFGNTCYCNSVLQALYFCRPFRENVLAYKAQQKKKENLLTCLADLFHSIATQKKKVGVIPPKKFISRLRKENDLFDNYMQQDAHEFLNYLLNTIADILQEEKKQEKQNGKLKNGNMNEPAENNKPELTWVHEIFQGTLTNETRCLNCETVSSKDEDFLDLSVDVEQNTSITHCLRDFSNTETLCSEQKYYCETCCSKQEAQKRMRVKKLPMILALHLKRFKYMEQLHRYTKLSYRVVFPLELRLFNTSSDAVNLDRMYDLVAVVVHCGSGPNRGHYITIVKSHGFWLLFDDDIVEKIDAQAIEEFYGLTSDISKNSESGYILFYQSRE
Chain of UniProt O00487 (O00487 whole entry): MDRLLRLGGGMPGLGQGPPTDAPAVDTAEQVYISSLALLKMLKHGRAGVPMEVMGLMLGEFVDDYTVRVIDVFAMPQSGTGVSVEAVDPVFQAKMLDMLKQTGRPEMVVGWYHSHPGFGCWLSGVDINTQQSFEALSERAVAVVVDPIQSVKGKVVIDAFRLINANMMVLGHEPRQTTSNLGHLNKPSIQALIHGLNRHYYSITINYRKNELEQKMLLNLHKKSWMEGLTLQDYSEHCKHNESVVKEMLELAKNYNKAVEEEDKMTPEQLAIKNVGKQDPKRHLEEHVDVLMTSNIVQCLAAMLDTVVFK
Chain of USP54 (Q70EL1 whole entry): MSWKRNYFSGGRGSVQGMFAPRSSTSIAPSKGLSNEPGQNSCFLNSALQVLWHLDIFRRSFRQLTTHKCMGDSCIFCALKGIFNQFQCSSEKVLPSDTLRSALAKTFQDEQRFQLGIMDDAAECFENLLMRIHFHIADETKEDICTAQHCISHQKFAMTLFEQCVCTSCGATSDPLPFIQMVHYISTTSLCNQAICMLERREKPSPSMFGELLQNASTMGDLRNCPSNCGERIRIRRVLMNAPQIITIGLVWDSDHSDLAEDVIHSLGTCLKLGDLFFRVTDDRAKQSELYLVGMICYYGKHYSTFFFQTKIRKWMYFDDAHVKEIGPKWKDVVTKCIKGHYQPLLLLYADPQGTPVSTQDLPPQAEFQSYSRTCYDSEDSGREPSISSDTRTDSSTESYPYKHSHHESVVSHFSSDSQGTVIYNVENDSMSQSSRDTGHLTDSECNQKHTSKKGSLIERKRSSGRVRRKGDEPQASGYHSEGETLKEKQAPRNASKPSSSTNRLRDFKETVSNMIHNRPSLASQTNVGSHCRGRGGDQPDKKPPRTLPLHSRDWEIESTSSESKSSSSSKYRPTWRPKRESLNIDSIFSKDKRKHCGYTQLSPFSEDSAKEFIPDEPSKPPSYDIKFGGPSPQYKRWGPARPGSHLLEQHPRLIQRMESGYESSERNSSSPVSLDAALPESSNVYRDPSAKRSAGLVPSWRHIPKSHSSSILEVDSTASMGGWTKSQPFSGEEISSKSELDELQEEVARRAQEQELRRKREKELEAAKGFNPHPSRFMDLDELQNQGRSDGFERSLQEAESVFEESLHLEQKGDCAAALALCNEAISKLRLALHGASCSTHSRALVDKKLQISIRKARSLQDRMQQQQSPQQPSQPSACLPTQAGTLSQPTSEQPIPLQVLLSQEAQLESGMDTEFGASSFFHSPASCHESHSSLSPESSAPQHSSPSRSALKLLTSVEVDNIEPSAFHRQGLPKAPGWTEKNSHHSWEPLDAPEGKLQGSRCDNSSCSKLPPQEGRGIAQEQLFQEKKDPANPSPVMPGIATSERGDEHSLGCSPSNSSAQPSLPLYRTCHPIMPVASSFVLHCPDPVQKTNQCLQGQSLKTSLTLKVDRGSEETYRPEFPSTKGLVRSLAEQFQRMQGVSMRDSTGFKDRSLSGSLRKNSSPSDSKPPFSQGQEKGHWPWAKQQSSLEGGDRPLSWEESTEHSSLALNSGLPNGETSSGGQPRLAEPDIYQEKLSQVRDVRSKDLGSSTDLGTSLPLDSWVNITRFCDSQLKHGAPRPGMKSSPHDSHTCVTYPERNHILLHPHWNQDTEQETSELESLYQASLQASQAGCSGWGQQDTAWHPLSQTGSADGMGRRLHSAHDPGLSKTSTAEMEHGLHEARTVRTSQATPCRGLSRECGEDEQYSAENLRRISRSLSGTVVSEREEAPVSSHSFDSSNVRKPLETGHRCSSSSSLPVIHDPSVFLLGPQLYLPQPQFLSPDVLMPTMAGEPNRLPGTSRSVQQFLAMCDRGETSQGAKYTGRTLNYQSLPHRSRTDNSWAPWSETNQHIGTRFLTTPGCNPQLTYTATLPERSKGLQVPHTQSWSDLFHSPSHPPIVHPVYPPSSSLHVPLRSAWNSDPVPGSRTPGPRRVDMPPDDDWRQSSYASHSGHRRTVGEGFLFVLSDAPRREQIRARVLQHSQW

COc1cc(Cl)c(C)cc1NC(=O)CCl
inactive: USP42 -0.591 | USP46 -0.0884 | USP47 -0.965 | USP48 -0.36 | USP5 -0.267 | USP54 0.718 | USP7 -0.373 | USP8 -0.251 | USP9X -0.645 | UniProt O00487 -0.246
